Experimental data from PubChem BioAssay.
Active and inactive are the calls of the source.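 The calls were made as follows, unless noted: active = fluorescence slope higher than the sample average by over 3 SD (cut at about -0.22 in these data, passing the limit was not always enough); inactive = the rest.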

What was measured:
[1] = inhibitors of TNFa-induced NFkB p65 translocation, primary screen, imaging, HUVEC, MLSMR starter and 10KST1 sets (AID 438;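 active = inhibition above 20% together with a positive visual image hit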;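 also: compound added about 3h40 before a 20 min TNFalpha stimulation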;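 as to inhibition: signal is the nuclear over cytoplasmic p65 intensity ratio per well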); details: HUVEC TNFa-induced p65 nuclear translocation; cell count: measured here: nuclei count (cytotoxicity indicator), at 2.08 µM; inhibition: at 2 µM, stronger effect = higher value, 0% TNFa-plus-vehicle, 100% no-TNFa wells
[2] = inhibitors of mutant huntingtin aggregation, primary screen, imaging, exon1htt(103Q)mCFP cells, high-content imaging (AID 483;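 active = visual image review flags a hit and inhibition of aggregation exceeds 20%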;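 also: compound exposure lasted 3 days before fixation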;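 as to nuclei count: percent of the per-plate median nuclei count of sample wells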); details: exon1htt(103Q)mCFP cell line, aggregate imaging, at 2 µM; inhibition of aggregation: stronger effect = higher value; nuclei count: measured here: cell count, toxicity
[3] = inhibitors of E-selectin induction by TNFa, primary screen, imaging, HUVEC, immunofluorescence, MLSMR starter and 10KST1 sets (AID 487;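 active = visually confirmed hit in the image check and inhibition above 20%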;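 as to inhibition: signal is fraction of cell area covered by stained E-selectin grains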;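 as to nuclei count: 100% = median nuclei count of all wells on the same plate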); details: HUVEC TNFalpha-induced E-selectin immunofluorescence imaging, at 2 µM; inhibition: stronger effect = higher value; nuclei count: measured here: cell number, toxicity
[4] = molecular target: Voltage-gated potassium channel subunit beta-2 (Rattus norvegicus) (UniProt P62483); assay: KvBeta enzyme negative modulators, primary screen, biochemical, NADPH fluorescence (AID 622); details: recombinant KvBeta, 4-cyanobenzaldehyde reduction, at 10 µM, stronger effect = higher value;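 also: slope of raw intensity against log time taken from 70 to 1610 s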
[5] = molecular target: Voltage-gated potassium channel subunit beta-2 (Rattus norvegicus) (UniProt P62483); assay: KvBeta positive modulators, primary screen, biochemical, NADPH fluorescence (AID 623;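 active = NADPH fluorescence slope more negative than the mean of all samples by about 3 SD, 99.7% confidence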;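 also: fluorescence intensity change per second fitted from 20 to 320 s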); details: Recombinant KvBeta, NADPH fluorescence decrease slope, 10 min; at 10 µM; stronger effect = lower value
[6] = molecular target: Alpha-2C adrenergic receptor (Homo sapiens) (UniProt P18825); assay: modulators of alpha2C/GIRK thallium flux, primary screen, cell-based, HEK293 alpha2C/GIRK1/2 (AID 624;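 active = fluorescence slope after compound addition differing from the mean of all screened samples at 99.7% confidence, in either direction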;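 also: slope of fluorescence ratio to pre-addition baseline per second over 15 to 24 s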); details: thallium flux BTC fluorescence, at 10 µM, actives lie on both sides
[7] = inhibitors of Sendai virus-induced IRF3 signaling, primary screen, TLR/RLR signaling modifier project, cell-based, Sendai virus stimulus, luciferase, 10K MLSCN set (AID 602276;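 active = inhibition at or above 50% at 10 µM; inactive = inhibition below 50%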;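 also: firefly luciferase from ISG56 promoter only with Renilla not read in this screen; 0% = Sendai virus plus DMSO and 100% = medium plus DMSO without virus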); details: HEK293 RL24 IRF3 luciferase reporter, at 10 µM, stronger effect = higher value
[8] = inhibitors of poly I:C-induced TLR3 signaling, primary screen, cell-based, poly I:C stimulus, luciferase, 10K MLSCN set (AID 602277;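 active = inhibition of the reporter signal at or above 50%; inactive = inhibition below 50%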); details: HEK293-TLR3 RL24 IRF3 luciferase reporter, at 10 µM, stronger effect = higher value

Voltage-gated potassium channel subunit beta-2 (Rattus norvegicus), sequence (P62483 whole entry, looked up): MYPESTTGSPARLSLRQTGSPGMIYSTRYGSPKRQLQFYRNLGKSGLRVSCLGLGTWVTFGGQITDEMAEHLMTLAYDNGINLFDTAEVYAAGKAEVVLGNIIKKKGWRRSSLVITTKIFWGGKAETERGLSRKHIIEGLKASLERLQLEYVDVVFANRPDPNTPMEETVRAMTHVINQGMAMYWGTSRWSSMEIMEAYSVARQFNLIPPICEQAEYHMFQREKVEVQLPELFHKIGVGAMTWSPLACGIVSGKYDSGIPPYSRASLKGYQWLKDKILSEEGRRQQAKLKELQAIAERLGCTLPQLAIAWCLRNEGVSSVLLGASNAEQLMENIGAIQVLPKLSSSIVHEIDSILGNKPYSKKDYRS
Alpha-2C adrenergic receptor (Homo sapiens), sequence (P18825 whole entry, looked up): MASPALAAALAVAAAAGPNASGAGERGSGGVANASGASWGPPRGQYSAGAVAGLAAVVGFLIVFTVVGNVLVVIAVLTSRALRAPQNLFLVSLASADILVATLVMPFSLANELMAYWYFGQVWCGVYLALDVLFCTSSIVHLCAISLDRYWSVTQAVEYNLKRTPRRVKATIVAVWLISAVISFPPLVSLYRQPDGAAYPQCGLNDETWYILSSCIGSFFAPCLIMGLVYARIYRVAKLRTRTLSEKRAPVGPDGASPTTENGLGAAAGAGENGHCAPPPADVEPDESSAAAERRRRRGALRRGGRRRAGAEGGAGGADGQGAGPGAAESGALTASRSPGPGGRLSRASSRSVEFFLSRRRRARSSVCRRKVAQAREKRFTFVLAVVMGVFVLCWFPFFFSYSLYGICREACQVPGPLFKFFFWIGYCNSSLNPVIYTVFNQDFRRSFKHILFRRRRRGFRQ

Row | SMILES | cell count [1] | inhibition [1] | inhibition of aggregation [2] | nuclei count [2] | inhibition [3] | nuclei count [3] | fluorescence slope [4] | NADPH fluorescence slope [5] | slope [6] | inhibition [7] | inhibition [8]
1 | N#Cc1c(N)c(C(=O)c2ccccc2)n2c1CCCC2 | 270 | -3.7% (inactive) | -10.6% (inactive) | 86.4% | -11.6% (inactive) | 96.6% | -0.46 (inactive) | -1.7e-05 (inactive) | 0.006 (inactive) | -3.25% (inactive) | 14.6% (inactive)
2 | O=C(CN1CCN(c2ccccn2)CC1)N1c2ccccc2CCc2ccccc21 | 568 | 3.3% (inactive) | -0.5% (inactive) | 103% | 46.8% (inactive) | 99.5% | -0.341 (inactive) | -5.2e-05 (inactive) | 0.0046 (inactive) | 13% (inactive) | 15.9% (inactive)
3 | COc1c(C(=O)Nc2c(C)n(C)n(-c3ccccc3)c2=O)ccc2ccccc12 | 239 | -1.7% (inactive) | 16.4% (inactive) | 63.2% | -68.7% (inactive) | 117% | -0.512 (inactive) | -3.9e-05 (inactive) | 0.00486 (inactive) | 6.79% (inactive) | 11.2% (inactive)
4 | C=CCn1c(-c2cccs2)nc2nc3ccccc3nc21 | 546 | -5.4% (inactive) | -7.5% (inactive) | 90.1% | -77.5% (inactive) | 141% | -0.602 (inactive) | 4.4e-06 (inactive) | 0.0057 (inactive) | -3.42% (inactive) | 2.94% (inactive)
5 | O=C(CCN1C(=O)c2ccccc2C1=O)N1CCN(C(=O)c2ccccc2)CC1 | 548 | 2.5% (inactive) | 7.3% (inactive) | 98.2% | -145% (inactive) | 118% | -0.491 (inactive) | -4.1e-05 (inactive) | 0.00673 (inactive) | 9.17% (inactive) | 19.5% (inactive)
6 | COc1ccc(CC(=O)Nc2c3c(nn2-c2cccc(Cl)c2)CS(=O)C3)cc1 (stereo not drawn) | 466 | 5.7% (inactive) | -8.1% (inactive) | 101% | -43.1% (inactive) | 87.6% | -0.492 (inactive) | 2.6e-05 (inactive) | 0.00562 (inactive) | 9.81% (inactive) | 14.2% (inactive)
7 | COC(=O)CN1C(=O)CC(C)(C)S(=O)c2ccccc21 (stereo not drawn) | 769 | -9.2% (inactive) | 13.9% (inactive) | 82.6% | -44% (inactive) | 98.5% | -0.574 (inactive) | -5.2e-05 (inactive) | 0.00765 (inactive) | 4.76% (inactive) | 22.2% (inactive)
8 | COCCCN(C(C)=O)c1nc(-c2ccccc2)cs1 | 472 | -6.3% (inactive) | -6% (inactive) | 90.9% | 6% (inactive) | 114% | -0.533 (inactive) | -3.7e-05 (inactive) | 0.00569 (inactive) | -31.3% (inactive) | -75% (inactive)
9 | Cc1cc(C)cc(NC(=O)CCNS(=O)(=O)c2ccc3c(c2)oc(=O)n3C)c1 | 755 | -14.1% (inactive) | -14.6% (inactive) | 120% | -79.9% (inactive) | 100% | -0.601 (inactive) | -3.2e-05 (inactive) | 0.00584 (inactive) | 20.7% (inactive) | 22.7% (inactive)
10 | COC(=O)C1=C(CSCc2ccco2)NC(=O)NC1c1cc(C)ccc1C (stereo not drawn) | 369 | -10.5% (inactive) | -15.1% (inactive) | 115% | -20.5% (inactive) | 109% | -0.423 (inactive) | 3.5e-05 (inactive) | 0.00488 (inactive) | -3.03% (inactive) | -1.57% (inactive)
11 | COc1cccc(-c2nc(CS(=O)CC(=O)NCCCOC(C)C)c(C)o2)c1 (stereo not drawn) | 193 | -13% (inactive) | 5.9% (inactive) | 119% | -27.1% (inactive) | 95.8% | -0.486 (inactive) | -9.9e-06 (inactive) | 0.00479 (inactive) | 11.4% (inactive) | 7.08% (inactive)
12 | Cc1cc(C(=O)N2CCN(c3ncccn3)CC2)cs1 | 401 | -0.7% (inactive) | 4.3% (inactive) | 99% | 0.9% (inactive) | 110% | -0.591 (inactive) | -2.2e-05 (inactive) | 0.00264 (inactive) | 13.1% (inactive) | -6.87% (inactive)
13 | Nn1c(SCC(=O)Nc2ccc(Oc3ccccc3)cc2)nnc1C1CC1 | 331 | -12.3% (inactive) | 17.5% (inactive) | 91.2% | -57.3% (inactive) | 132% | -0.378 (inactive) | 1.7e-05 (inactive) | 0.00645 (inactive) | -8.58% (inactive) | -16% (inactive)
